Most compounds without a hit are left out; they make up all but 2.2% or so of the library.
NPR1 activator: GC-A (human) enzyme activation; P16066; HEK293 GC-A cells, cGMP TR-FRET, EC30 ANP; 0% at EC30 ANP, 100% saturating ANP; activation, % at 10 µM; hit rate 0.14% among 370,000; AID 1671463; in the data active means activation above about 40%
ADAM17 inh: inhibitors of human ADAM17; P78536; inhibition, % at 6.95 µM; hit rate 0.83% among 370,000; AID 720648; recombinant ADAM17, EDANS/DABCYL FRET peptide cleavage;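 active means inhibition above the mean of compounds lying between control limits plus 3 SD, set per campaign, cut at about 8.5% in these data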
Target sequence (P78536 215-824 limits assumed): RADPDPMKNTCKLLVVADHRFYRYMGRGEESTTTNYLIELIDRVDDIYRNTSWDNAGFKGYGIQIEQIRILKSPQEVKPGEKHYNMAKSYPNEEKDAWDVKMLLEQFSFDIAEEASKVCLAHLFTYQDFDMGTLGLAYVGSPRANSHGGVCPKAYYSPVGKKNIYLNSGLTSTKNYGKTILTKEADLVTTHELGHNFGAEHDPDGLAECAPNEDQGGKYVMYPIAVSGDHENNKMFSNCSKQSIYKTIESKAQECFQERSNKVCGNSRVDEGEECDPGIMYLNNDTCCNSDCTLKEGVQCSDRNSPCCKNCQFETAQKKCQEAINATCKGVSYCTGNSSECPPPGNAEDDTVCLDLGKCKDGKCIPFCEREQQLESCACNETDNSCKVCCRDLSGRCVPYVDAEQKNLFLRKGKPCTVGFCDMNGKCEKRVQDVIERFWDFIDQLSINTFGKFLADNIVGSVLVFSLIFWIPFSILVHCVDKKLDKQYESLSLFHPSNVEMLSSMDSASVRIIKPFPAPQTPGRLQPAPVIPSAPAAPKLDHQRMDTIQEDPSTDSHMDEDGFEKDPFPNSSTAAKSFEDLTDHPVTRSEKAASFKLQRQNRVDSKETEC
KLK7 zymogen act: activates the human kallikrein-7 zymogen; activation, % at 7 µM; purified proKLK7, EDANS-DABCYL substrate fluorescence; 100% is mature enzyme control, 0% vehicle; P49862; hit rate 0.9% among 370,000;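 active means activation above the mean of all tested compounds plus 3 SD, computed per campaign excluding outliers beyond control limits, cut at about 13% in these data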
NPR2 activator: GC-B (human) receptor activation. P20594. hit rate 0.11% among 370,000. activation, % at 10 µM. HEK293-GC-B cells, CNP EC30, cGMP TR-FRET; 0% at EC30 CNP, 100% saturating CNP;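 active means activation at 10 µM reaching about 35% in either raw or pattern-adjusted values, limit read from the data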
ADAM10 inh: inhibitors of human ADAM10; recombinant ADAM10, EDANS/DABCYL FRET peptide cleavage, 3 h; inhibition, % at 7 µM; O14672; hit rate 0.62% among 370,000;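 active means inhibition above a per-campaign cutoff equal to the mean of compounds falling between control-based bounds plus 3 SD, cut at about 20% in these data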
ADAM10 confirm: human ADAM10 inhibition, confirmation | hit rate 1% among 2,100 | inhibition, % at 6.95 µM | ADAM10 QFRET peptide cleavage, EDANS fluorescence | shares compounds with ADAM10 inh | AID 743208;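 active means inhibition above about 20% chosen separately for each screening run, limit read from the data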
ADAM17 ctr: ADAM17 inhibition, counter-screen for ADAM10 exosite hits. shares compounds with ADAM10 inh. ADAM17 QFRET peptide cleavage, EDANS fluorescence. inhibition, % at 6.95 µM. hit rate 0.5% among 2,100;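 active means mean triplicate inhibition above the solvent-only control wells' mean plus 3 SD, cut at about 12% in these data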
Large screens that a line does not name were inactive (follow-up assays come after a bar, where shown).

COCCn1c(SCC(=O)Nc2ccccc2OC)nc2ccccc2c1=O	none
CCOc1ccc(N(CC(=O)Nc2ccc(OC)cc2)S(=O)(=O)c2c(C)noc2C)cc1	none
COC(=O)[C@]12C[C@H](CC(=O)N3CCN(C(=O)C4CC4)CC3)C(=O)N(Cc3cccc4ccccc34)C1=C[C@H](C(C)(C)C)O[C@@H]2C	none
CC1(c2ccccc2)NC(=O)N(CC(=O)Nc2ccc(S(N)(=O)=O)cc2)C1=O (stereo not given)	none
Cc1ccc(-c2cc(C(=O)N=Nc3c(O)[nH]c4ccccc34)[nH]n2)cc1C	none
COC(=O)c1cccc(Cn2ccc3ccc(-c4ccc5ccn(C(=O)c6ccccc6OC)c5c4)cc32)c1	none
O=c1c2sc3nc(N4CCOCC4)c4c(c3c2nnn1Cc1ccccc1)CCCC4	none
CCOP(=O)(OCC)C(NC(=O)Nc1ccc(Cl)c(Cl)c1)c1ccccc1 (stereo not given)	ADAM10 inh 22 | ADAM10 confirm inactive | ADAM17 ctr inactive
COc1ccccc1OC(C)C(=O)Nc1nc(-c2ccc(S(=O)(=O)N3CCOCC3)cc2)cs1 (stereo not given)	ADAM10 inh 21 | ADAM10 confirm inactive | ADAM17 ctr inactive
CCOC(=O)[C@]12CCCC3=C1N(CCC3)C(=O)[C@@H](CC(=O)NCCC(C)C)C2	none
OC(c1ccc(F)c(F)c1)c1nc(-c2ccc(Cl)cc2)cs1 (stereo not given)	ADAM10 inh 20 | ADAM10 confirm inactive | ADAM17 ctr inactive
CCN(c1ccc(NC(=O)COC(=O)CCc2cc(OC)c(OC)c(OC)c2)cc1)C(C)C	ADAM10 inh 21 | ADAM10 confirm inactive | ADAM17 ctr inactive
Cc1nc(-c2cccc(NS(=O)(=O)c3ccc4ccccc4c3)c2)cs1	ADAM10 inh 25.9 | ADAM10 confirm inactive | ADAM17 ctr inactive
CN1[C@@H](Cc2ccccc2)COc2cc(N3CCCC3)ccc2S1(=O)=O	none
COc1ccccc1/C=C1\SC(=S)N(CCC(=O)Nc2cccc(O)c2)C1=O	ADAM10 inh 23 | ADAM10 confirm inactive | ADAM17 ctr inactive
COc1ccc(CCn2c(=N)c(C(=O)NCCN3CCOCC3)cc3c(=O)n4cccc(C)c4nc32)cc1OC	none
O=C1[C@H]2[C@@H](c3ccc(F)cc3)N3C(=O)N(c4ccccc4)C(=O)[C@@]3(Cc3ccccc3)[C@H]2C(=O)N1C1CCCCC1	ADAM10 inh 24 | ADAM10 confirm inactive | ADAM17 ctr inactive
Cc1ccc(C(=O)N2CCC[C@@H]2C(=O)N2CCC[C@H]2C(=O)NCc2ccccc2)cc1	none
CN(C)S(=O)(=O)c1cccc(NC(=O)COC(=O)CCSc2ccc(Cl)cc2)c1	ADAM10 inh 21 | ADAM10 confirm inactive | ADAM17 ctr inactive
O=C1CCCC2=C1C(c1ccc(O)c(O)c1)c1c(ccc3ncccc13)N2 (stereo not given)	none
FC(F)(F)c1cccc(N2CCN(C(=S)Nc3nccc4ccccc34)CC2)c1	none (no result: KLK7 zymogen act)
C#CCn1c(S(=O)(=O)Cc2ccc(C)cc2)nc(-c2ccccc2)c1-c1ccccc1	ADAM10 inh 22.8 | ADAM10 confirm inactive | ADAM17 ctr inactive
COc1cc(/C=C2\SC(=S)N(CCC(=O)Nc3cccc(O)c3)C2=O)cc(OC)c1OC	ADAM10 inh 21 | ADAM10 confirm inactive | ADAM17 ctr inactive
COc1ccc(S(=O)(=O)Nc2ccc3c(c2)C(=O)N([C@H](C)CO)C[C@H](C)[C@@H](CN(C)C(=O)Nc2ccc(F)cc2)OCCCC[C@H](C)O3)cc1	none
O=C(O)c1cccc(NC(=S)N/N=C/c2ccccc2OCc2ccc(Br)cc2)c1	ADAM10 inh 23 | ADAM10 confirm inactive | ADAM17 ctr inactive
CCCSC1=C(C#N)C(c2cccs2)C(C(=O)Nc2ccccc2)=C(C)N1 (stereo not given)	ADAM10 inh 27.5 | ADAM10 confirm 21.7 | ADAM17 ctr inactive
O=C(CC(c1ccccc1)c1ccccc1)Nc1ccc(Cl)cn1	ADAM17 inh 14, ADAM10 inh 23 | ADAM10 confirm inactive | ADAM17 ctr inactive
O=c1nc2ccc(Cl)cn2c2ccc(S(=O)(=O)N3CCCCC3)cc12	none

Screening results as filed in PubChem BioAssay.
